ER stress death – ER stress cell death inhibition; CSM14.1 thapsigargin ER stress survival, ATP luminescence; relative survival (cellular ATP), % at 15 µg/mL (by protocol); 0.33% of 48,000 active; AID 1010;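 active = survival measured by cellular ATP above 50% at 15 µg/ml in the first screen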;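 also: cell death triggered by about 15 µM thapsigargin; ATP read 24 h after thapsigargin was added; plate controls were thapsigargin with DMSO for no effect and DMSO without thapsigargin for full effect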
* = called active by the depositor. The entries come from a sample that favours hits as a whole.

SMILES	ER stress death
O=P(CCCO)(c1ccc(Cl)cc1)c1ccc(Cl)cc1	0
CS(=O)(=O)N(Cc1ccc(C(=O)NCc2ccc(Cl)cc2)cc1)c1ccccc1	8
COc1ccc(C(C)=O)cc1N1C(=O)C=CC1=O	-7
COc1ccc(/C=C2\C(=O)NC(=S)N(c3ccc(Br)cc3C)C2=O)c(C)c1	6
Cc1ccc(OC(=O)C(C)N2C(=O)c3ccccc3C2=O)cc1C (stereo not drawn)	4
COc1ccc(C2Nc3ccccc3NC3=C2C(=O)CC(c2ccccc2)C3)cc1OC (stereo not drawn)	7
FC(F)(F)c1ccc2nnc(-c3cc(Br)ccc3OCc3ccccc3)n2c1	2
COc1cccc(CNc2ccc3c(c2)ncn3-c2ccccc2)c1OC	89*
COc1ccc(NC(=O)CCN2C(=O)/C(=C\c3cccc(OC)c3)SC2=S)cc1	26
COC(=O)c1c(-c2ccc(OC)cc2)csc1N	0
COc1ccc(C2CC(=O)C3=C(C2)Nc2ccccc2NC3c2ccc(C(F)(F)F)cc2)cc1 (stereo not drawn)	2
COc1ccc2nc(NC(=O)c3sc4cc([N+](=O)[O-])ccc4c3Cl)sc2c1	6
Cc1ccc(OCC(=O)Nc2ccc(Cl)c([N+](=O)[O-])c2)c(C)c1	8
CN(C)c1ccc(N/C(N)=N/c2nc(C(F)(F)F)cc(=O)[nH]2)cc1	-4
C=CCN1C(=O)/C(=C\c2cc([N+](=O)[O-])cc([N+](=O)[O-])c2O)C(=O)NC1=S	11
Cc1ccc(S(=O)(=O)N(CC(=O)NCc2ccc(Cl)cc2)Cc2ccccc2)cc1	8
CCOC(=O)c1c(C)nc(C)c(C(=O)OCC)c1-c1ccccc1	4
O=C(Nc1cccc2ccccc12)C1C2CCC3C(CCC21)C3(Cl)Cl (stereo not drawn)	2
CC(C)(C)c1ccc(C(=O)N2N=C(c3ccc([N+](=O)[O-])cc3)CC2(O)C(F)(F)F)cc1 (stereo not drawn)	12
Cc1ccc(N2C(=O)CSC2c2ccc3c(c2)OCO3)cc1 (stereo not drawn)	8
COc1ccc(C2CC(=O)C3=C(C2)Nc2ccccc2NC3c2cccc(Br)c2)cc1OC (stereo not drawn)	122*
Cc1ccc(-c2csc(NC(=O)C3CC=CCC3C(=O)O)c2C(=O)OC(C)C)cc1 (stereo not drawn)	3
O=C(c1ccc(F)cc1)N1CCN(c2ccc(Cl)cc2[N+](=O)[O-])CC1	3
COc1cc(N(C)C)c([N+](=O)[O-])cc1C(=O)N1CC(C)NC(C)C1 (stereo not drawn)	5
O=C1CC(c2ccccc2)CC2=C1C(c1ccc(O)cc1)Nc1ccc(C(=O)c3ccccc3)cc1N2 (stereo not drawn)	106*
SMILES	ER stress death
O=C(CC1SC(=Nc2ccccc2)N(c2ccccc2)C1=O)Nc1ccccc1C(F)(F)F (stereo not drawn)	65*
Cc1cccc(C(=O)NCc2ccncc2)c1	5
O=C1NC(=S)N(c2ccc(Cl)cc2)C(=O)/C1=C/C=C/c1ccccc1	44
Cc1ccc(C(=O)Nc2ccc(S(=O)(=O)N3CCCC3)cc2)cc1	0
C(=NC1=NN(c2ccccc2)CC1)N1CCOCC1	5
CSc1ccc(C2Nc3ccccc3NC3=C2C(=O)CC(c2ccc4c(c2)OCO4)C3)cc1 (stereo not drawn)	-3
Cc1cccc(NC(=O)Cc2ccccc2)c1	-6
O=C1CC(c2ccc(Cl)cc2)CC2=C1C(c1ccccc1[N+](=O)[O-])Nc1ccccc1N2 (stereo not drawn)	26
CC(=O)C1=C(C)NC(c2ccc(Cl)cc2Cl)NC1c1ccc(Cl)cc1Cl (stereo not drawn)	7
O=C1CC(c2ccc3c(c2)OCO3)CC2=C1C(c1ccc(C(F)(F)F)cc1)Nc1ccccc1N2 (stereo not drawn)	122*
NS(=O)(=O)c1cccc(NC(=O)c2cccs2)c1	0
Cc1ccc2c(c1)NC(c1ccc(F)cc1)C1=C(CC(c3ccccc3)CC1=O)N2 (stereo not drawn)	1
CCOC(=O)/C=C/C(=O)Nc1nc(-c2ccc(C)cc2)cs1	-8
CC1(C)CC(=O)C2=C(C1)Nc1ccccc1NC2c1cccc(F)c1 (stereo not drawn)	0
Cc1cc(NC(=O)c2ccc(-c3ccc(Cl)cc3)o2)ccc1NC(=O)c1ccco1	62*
COc1ccc(CN2CCN(C(=O)c3ccc(-c4ccccc4)cc3)CC2)c(OC)c1	129*
COc1ccc(C2CC(=O)C3=C(C2)Nc2ccccc2NC3c2cccc(Br)c2)cc1 (stereo not drawn)	25
CCn1c2ccccc2c2cc(CN3CCN(C(=O)c4ccc(OC)c(OC)c4)CC3)ccc21	122*
Cc1ccc2c(c1)NC(c1ccc3c(c1)OCO3)C1=C(CC(c3ccccc3)CC1=O)N2 (stereo not drawn)	92*
COc1ccc(C2CC(=O)C3=C(C2)Nc2ccccc2NC3c2ccc(C)c([N+](=O)[O-])c2)cc1OC (stereo not drawn)	4
O=C1C=C(Nc2ccccc2C(=O)O)CC(c2ccccc2)C1 (stereo not drawn)	12
CC(C)(C)NC(=O)c1cc(NC(=O)Cc2ccccc2)cc(NC(=O)Cc2ccccc2)c1	73*
O=C(N/N=C\c1ccccc1O)c1cc(-c2ccccc2)nc2ccccc12	8
Cc1cccc(CN2CCN(C(=O)c3ccc([N+](=O)[O-])cc3)CC2)c1	4
COC(=O)C1=C(C)NC(C)=C(C(=O)OC)C1/C=C/c1ccccc1	11
SMILES	ER stress death
COc1ccc(CCN=CC2=C(O)CC(C)(C)CC2=O)cc1OC	9
CCN(CC)C(=O)c1ccc(CN(c2ccc(OC)cc2)S(=O)(=O)c2ccccc2)cc1	124*
CC1(O)CC(=O)C(C(=O)c2ccccc2)C(c2ccc([N+](=O)[O-])cc2)C1C(=O)c1ccccc1 (stereo not drawn)	-3
COc1cc(C(=O)N2CCN(Cc3ccccc3C(F)(F)F)CC2)cc(OC)c1OC	8
Cc1ccc(N(Cc2ccc(C(=O)N/N=C/c3ccc(OC4CSC4)cc3)cc2)S(C)(=O)=O)cc1C	43
COc1ccc(CN2CCN(C(=O)c3ccc(-c4ccccc4)cc3)CC2)cc1OC	-6
Cc1no[n+]([O-])c1COc1ccc(/C=C2\N=C(c3ccccc3)OC2=O)cc1	4
Cc1cc(N2C(=O)NC(=O)/C(=C\C=C\c3ccco3)C2=O)ccc1Br	2
COc1ccc(N(CC(=O)Nc2ccccc2Cl)S(=O)(=O)c2ccccc2)cc1Cl	10
CSc1ccc(C2Nc3ccccc3NC3=C2C(=O)CC(C)(C)C3)cc1 (stereo not drawn)	11
COc1ccc(/C=C2\C=C(c3ccc(Cl)cc3)OC2=O)cc1C	-4
COc1ccc(Br)cc1CN1CCN(C(=O)c2ccc(-c3ccccc3)cc2)CC1	98*
O=C1CCCC2=C1C(c1ccc(O)cc1)Nc1ccc(C(=O)c3ccccc3)cc1N2 (stereo not drawn)	-4
COc1ccc(C2CC(=O)C3=C(C2)Nc2ccccc2NC3c2ccc(F)c(Br)c2)cc1 (stereo not drawn)	15
Cc1cccc(-c2cc(C(=O)Nc3ccccc3C(N)=O)c3ccccc3n2)c1	0
CC(C)(C)c1ccc(CC2CC2(Cl)Cl)c([N+](=O)[O-])c1 (stereo not drawn)	11
CCn1c2ccccc2c2cc(CN3CCN(Cc4ccccc4OC)CC3)ccc21	-2
Cc1ccnc(NC(=O)CSc2nc3ccccc3[nH]2)c1	-1
O=C(c1ccc(Cl)cc1)N1CCN(c2ccccn2)CC1	8
Oc1cccc(C=Nc2ccc(Cl)c(Cl)c2)c1	3
CC(C)OP(=O)(OC(C)C)C(Nc1cccc([N+](=O)[O-])c1)c1cccc([N+](=O)[O-])c1 (stereo not drawn)	6
COc1ccc(CNc2ccc3c(c2)ncn3C)cc1	0
Cc1ccc(-c2n[nH]c(=S)n2-c2ccccc2C)cc1	11
COc1ccc(C2CC(=O)C3=C(C2)Nc2ccccc2NC3c2cccc(C(F)(F)F)c2)cc1OC (stereo not drawn)	135*
CCOc1ccc(C(=O)NCCNc2ccc(Cl)cc2[N+](=O)[O-])cc1Br	0

Screening results: PubChem, Sanford-Burnham Center for Chemical Genomics
